# Experimental data: PubChem BioAssay (NCATS)
# Where “and” joins values, the source holds several entries; their conditions need not be identical. Identical values can stand only once. Records with an inconclusive call do not appear. Unmarked numbers belong to inactive results. Calls of active or inactive are those of the source. Calls come from the whole dose curve; as a rule, active = well fitted inhibition curve with a large enough effect; inconclusive = small, poorly fitted or top-dose-only effect; inactive = flat fitted curve, though single readings scatter.
# System: HEK293
# Test: Cytotoxic Profiling of Annotated Libraries Using Quantitative High-Throughput Screening (AID 1296008); note: nearly all actives have a fitted effect of over 60% in size
# Conditions: Five cell lines viability, CellTiter-Glo ATP luminescence, 48-72 h; max response: hits give low values
# In short: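 Compounds were pin-transferred onto cells and incubated 48 or 72 hr at 37 degree Celsius, 95% humidity. CellTiter-Glo was added, plates sat 10 min at room temperature, then ATP-coupled luminescence was imaged as the viability read-out.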
# % is set by controls: 0 for no effect and ±100 for the full control effect; potency is the fitted concentration of half-maximal effect.
Compound,Potency,max response,outcome
C=CCc1cccc(C=NNC(=O)CN2CCN(Cc3ccccc3)CC2)c1O,13.2 µM (active),,
COc1ccc2cc1Oc1ccc(cc1)C[C@H]1c3cc(c(OC)cc3CCN1C)Oc1c(OC)c(OC)cc3c1[C@H](C2)N(C)CC3,11.8 µM (active),,
Cc1cccc(-c2[nH]c(C(C)(C)C)nc2-c2ccc3c(c2)OCO3)n1,4.18 µM (active),,
CC(C)(C)c1nc(-c2cccc(NS(=O)(=O)c3c(F)cccc3F)c2F)c(-c2ccnc(N)n2)s1,,-10.3%,
Oc1cc(O)cc(C=Cc2ccc(O)c(O)c2)c1,,,inactive
Cc1ccc2c(c1)C(=O)[C@]1(O)CCN(c3ccccc3)C1=N2,,-19.6%,
O=C(Nc1cccc(Cl)c1)Nc1ncc(CCNc2ncnc3ccsc23)s1,16.6 µM (active),,
CCC[C@H](Nc1nc(-c2ccc(NC(=O)NCC)c(OC)c2)ncc1C)c1cccnc1,,-101%,
CNC1CCC(N(Cc2cccc(-c3ccncc3)c2)C(=O)c2sc3ccccc3c2Cl)CC1 (stereo not drawn),8.33 µM (active) and 7.31 µM (active),,
CN1CCN(c2cccc(Nc3nc4c(-c5ccc(S(C)(=O)=O)cc5)cccn4n3)c2)CC1,9.2 µM (active),,
CC1=C[C@@H]2[C@@H]([C@@H](O)C[C@@]3(C)[C@H]2C[C@@H](C)[C@]3(O)C(=O)CO)[C@@]2(C)Cc3cnn(-c4ccccc4)c3C=C12,10.3 µM (active),,
NC(=O)c1noc([C@H](CCCC2CCCCC2)CC(=O)NO)n1,11.8 µM (active),,
CC(C)C[C@H](NC(=O)c1cc2ccccc2s1)C(=O)N1CCN(C(=O)[C@H](CO)NS(=O)(=O)c2ccc(Cl)cc2Cl)CC1,18.7 µM (active),,
